Lamin A splicing – qHTS Assay for Modulators of Lamin A Splicing; HeLa LMNA splicing GFP/RFP minigene ratio, 48 h; Potency, µM (doses to about 46.1 µM), without a hit: top-dose ratio change, negative = inhibition, most hits filed as inhibitors; actives 0.01% (n = 200,000); active = well fitted inhibition curve with a large enough effect in the signal ratio, with a control signal flat, not every such curve was filed as active; inconclusive = small, poorly fitted or top-dose-only effect, or effect the other way, or a change in a side signal; the % refers to the signal ratio; also: potency is read from the fitted curve at half-maximal effect; % is scaled to controls: 0 for no effect and ±100 for the full control effect
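S3 HeLa stable clones carrying a lamin A-EGFP splicing minigene plus DsRed2 were seeded at 600 cells/well in Opti-MEM with 2% FBS, pin-dosed and incubated 48 h at 37°C. Acumen cytometry (488 nm) gave the GFP/RFP total-intensity ratio.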
ALDH1A1 inh – qHTS Assay for Inhibitors of Aldehyde Dehydrogenase 1 (ALDH1A1); Purified ALDH1A1, NADH fluorescence, propionaldehyde substrate; actives 7.3% (n = 220,000); Potency, µM (doses to about 75.3 µM), for inactives: at the top dose activity, negative = inhibition, usual class: inhibitors; active = well fitted inhibition curve with a large enough effect, not every such curve was filed as active; inconclusive = small, poorly fitted or top-dose-only effect, or another doubt; inactive = no such curve, though single readings can be large or run the other way;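 also: potency is read from the fitted curve at half-maximal effect; plate controls were no enzyme wells and a reference inhibitor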
miR-21 reporter – qHTS Assay for Modulators of miRNAs and/orActivators of miR-21; Potency, µM (doses to about 38.3 µM), without a hit: top-dose activity change, positive = activation, usual class: activators; HeLa miR-21 FLuc reporter, luciferase, 48 h; 340,000 tested, under 10 active; AID 2288, 2010;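 also: % of control where 0% means no effect; miR-21 action dims this reporter so a rising signal means less miR-21 action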
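Compounds were titrated across several concentrations (up to approximately 40 uM) and incubated 48 hours with HeLa miR-21-FLuc reporter cells (miR-21 target sequence downstream of FLuc, endogenous miR-21). Readout was firefly luciferase luminescence after lytic detection reagent.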
G9a block – qHTS Assay for Inhibitors of Histone Lysine Methyltransferase G9a; Potency, µM (titrated, usually from 102 µM), for inactives: at the highest dose activity, negative = inhibition, actives largely listed as inhibitors; Histone-lysine N-methyltransferase EHMT2 (Homo sapiens), Q96KQ7; G9a H3K9 monomethylation, AlphaScreen, 2 h; actives 8.8% (n = 350,000); also: potency is read from the fitted curve at half-maximal effect; % is scaled to controls: 0 for no effect and ±100 for the full control effect; nearly all actives have a fitted effect of over 75% in size
Target sequence (Q96KQ7 913-1193 limits assumed): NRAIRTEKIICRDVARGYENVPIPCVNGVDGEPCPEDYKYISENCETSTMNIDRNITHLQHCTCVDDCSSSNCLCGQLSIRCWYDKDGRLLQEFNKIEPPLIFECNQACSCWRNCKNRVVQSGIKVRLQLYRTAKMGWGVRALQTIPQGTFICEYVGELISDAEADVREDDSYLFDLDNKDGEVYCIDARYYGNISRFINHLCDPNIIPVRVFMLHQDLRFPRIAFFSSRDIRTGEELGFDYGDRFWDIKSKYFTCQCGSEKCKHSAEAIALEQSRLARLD
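AlphaScreen read-out: biotin-H3K9 peptide (500 nM) methylation by 20 nM enzyme with 20 uM SAM, 2 h at room temperature after 15 min compound preincubation; anti-monomethyl H3K9 antibody plus donor/acceptor beads, 10 min dark.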
KDM4E inh – qHTS Assay for Inhibitors of Human Jumonji Domain Containing 2E (JMJD2E) | Potency, µM (series often up to 57.1 µM), without a hit: at the top dose activity change, negative = inhibition, most hits filed as inhibitors | AID 2147, 2009 | Lysine-specific demethylase 4E (Homo sapiens), B2RXH2 | actives 1.6% (n = 230,000) | JMJD2E catalytic domain, FDH-coupled NADH fluorescence (FDH is formaldehyde dehydrogenase);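 also: potency is read from the fitted curve at half-maximal effect; 0% = wells with enzyme and -100% = buffer wells without enzyme; nearly all actives have a fitted effect of over 50% in size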
Target sequence (B2RXH2 1-337 limits assumed): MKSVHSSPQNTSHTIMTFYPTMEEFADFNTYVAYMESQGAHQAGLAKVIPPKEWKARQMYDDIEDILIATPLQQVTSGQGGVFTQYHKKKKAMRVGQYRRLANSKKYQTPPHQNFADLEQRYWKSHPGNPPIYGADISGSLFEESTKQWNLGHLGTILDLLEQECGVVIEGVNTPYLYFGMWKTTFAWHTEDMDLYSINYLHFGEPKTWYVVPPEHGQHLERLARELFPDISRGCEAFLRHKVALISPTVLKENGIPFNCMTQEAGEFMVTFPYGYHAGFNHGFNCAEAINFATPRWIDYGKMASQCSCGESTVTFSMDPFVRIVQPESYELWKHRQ
Sfp PPTase inh – qHTS Assay for Inhibitors of Bacillus subtilis Sfp phosphopantetheinyl transferase (PPTase). actives 3.5% (n = 310,000). AID 1490, 2009. Biochemical Sfp PPTase activity, qHTS. Potency, µM, without a hit: largest response in the series, negative = inhibition, actives largely listed as inhibitors. 4'-phosphopantetheinyl transferase ffp (Bacillus subtilis), Q9F4F7;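 also: the enzyme is Sfp with the accession as filed and its product quenches rhodamine fluorescence; potency is read from the fitted curve at half-maximal effect; 0% = enzyme reaction without inhibitor and -100% = no enzyme wells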
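Step 1, compound plus 15 nM Sfp-PPTase, 15 min, room temperature. Step 2, add rhodamine-CoA (5 uM) and BHQ-2-YbbR (12.5 uM). Step 3, read 525/598 nm fluorescence at 0 and 30 min.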
Active calls of the source: *; u = inconclusive; x = no result shown; ! = not active in a repeat; [ ] = another dose, or the depositor's remark. Compounds with a hit are over-represented: about 13% of the library has one in this group of screens. Unless noted, calls follow the shape of the dose curve; as a rule, active = well fitted curve in the direction sought with a large enough effect; inconclusive = small, poorly fitted or top-dose-only effect, or another doubt; inactive = no such curve, though single readings can be large; an effect the other way counts as inactive or inconclusive.

SMILES | Lamin A splicing | ALDH1A1 inh | miR-21 reporter | G9a block | KDM4E inh | Sfp PPTase inh
CCn1cc(C(=O)N[C@@H](C)C(=O)NCCCn2ccnc2)c(=O)c2cc3c(cc21)OCO3 | x | x | -0.9% | u | x | 5.9%
COc1ccc(N2CCN(C(=O)c3ccc(COc4ccc([N+](=O)[O-])cc4)o3)CC2)cc1 | x | x | 21.6% | 22.4µM* | x | 0.3%
COc1ccccc1NC(=O)C(C)n1cnc2c(oc3nc4c(cc32)CCCC4)c1=O (stereo not drawn) | x | x | -13.3% | -9.7% | x | 2.7%
C[n+]1c2n(c3ccccc31)N=C(c1ccc(Br)cc1)CS2 | -21.2% | 17.8µM* | 24.6% | -20.5%[59 µM] | -6.3% | -16.3%
O=C(O)CCSc1nnnn1-c1ccccc1 | 4.1% | -2.0% | -6.1% | 24.3% | 4.8% | 15.3%
CCc1ccc(NC(=O)CSc2nc3c(c(=O)[nH]2)CN(Cc2ccc(C)cc2)CC3)cc1 | x | x | -6.9% | -2.9%[59 µM] | x | x
COc1ccccc1N1CCN(C(=O)c2cc(-c3ccc(F)cc3)[nH]c2C)CC1 | x | x | 21.6% | 50.1µM* | x | 0.1%
COc1ccc(CN(C)C(=O)CCl)cc1 | x | 0.501µM* | u | -44.7% | 7.5% | 0.9%
CCc1ccc(NC(=O)C(=O)NCC(c2cccnc2)N2CCN(c3ccc(F)cc3)CC2)cc1 (stereo not drawn) | u | x | 1.6% | u | x | x
CC(=O)N=Cc1c(C)c(C#N)c(=O)n(C)c1O | -10.8%[46 µM] | -3.3% | -7.0% | 44.7µM* | u | u
CC1(c2ccc(OC(F)F)cc2)NC(=O)N(CC(=O)Nc2cccc(S(N)(=O)=O)c2)C1=O (stereo not drawn) | x | x | -2.7% | -0.4%[12.7 µM] | 0.0% | 18.4%
CCOc1cc(C2C3=C(CCCC3=O)N(C)C3=C2C(=O)CCC3)cc(Cl)c1O | -6.7% | -3.8% | -7.0% | u | u | -3.2%
CCOC(=O)c1cnn(-c2ccc(C(=O)Nc3cc(OC)c(OC)c(OC)c3)cc2)c1N | -11.0%[46 µM] | x | 20.5% | u | x | x
O=C(NC(=S)N1CCCCCC1)C1CC1 | 9.4% | u | -5.5% | 28.2µM* | -6.6% | -26.3%
COc1ccc(C(=O)N2CCN(Cc3cc(=O)n4nc(-c5ccccc5C)sc4n3)CC2)cc1OC | u | x | 4.1% | 15.4%[59 µM] | x | x
CC(=O)Nc1ccc(S(=O)(=O)Nc2nc3ccccc3nc2Nc2ccc(O)c(C(=O)O)c2)cc1 | x | x | 1.5% | 79.4µM* | x | u
O=C(Cc1ccc2c(c1)OCCO2)Nc1ccc(Cl)c(S(=O)(=O)N2CCOCC2)c1 | x | x | x | -10.1%[2.33 µM] | x | x
O=C(c1ccc2c(c1)OCO2)C1CCCN(C(=O)Nc2ccc(F)cc2F)C1 (stereo not drawn) | x | -3.5% | -12.7% | 1.4%[12.7 µM] | -10.1% | -5.5%
OCc1cc(C(O)CNCCCCCCOCCCCc2ccccc2)ccc1O (stereo not drawn) | u | u | 13.3% | 35.5µM*! | u | 56.2µM*!
CCOC(=O)/C(C#N)=C1/C(=O)N(Cc2ccccc2)c2ccccc21 | x | 0.112µM* | 1.1% | 25.1µM* | -24.8% | 44.7µM*
Cc1cccc(CCNC(=O)c2ccc(CSCc3cccc(Cl)c3)o2)c1 | u | x | 5.4% | 0.6%[59 µM] | x | x
Cc1cc(C)cc(-n2c(C)cc(C(=S)N3CCOCC3)c2C)c1 | -6.1% | -11.2% | -1.6% | 4.47µM* | -1.1% | u
COc1ccc(C(=O)/C=C/c2ccc(N3CCCCC3)c([N+](=O)[O-])c2)cc1 | u | 4.47µM* | -5.6% | 10µM* | -2.9% | 15.1%
COc1ccc(N(C(=O)/C=C/c2ccccc2)C2=CC3CCC(C2)N3C)cc1 (stereo not drawn) | x | x | -23.4% | -30.4% | u | 9.7%
NC(=NC1C2CC3CC(C2)CC1C3)Nc1ccc(I)cc1 (stereo not drawn) | x | -6.2% | x | 28.2µM*! | -0.1% | 28.5%
SMILES | Lamin A splicing | ALDH1A1 inh | miR-21 reporter | G9a block | KDM4E inh | Sfp PPTase inh
Cc1ccc([C@H]2Nc3ccc(S(=O)(=O)Nc4cccc(Cl)c4C)cc3[C@H]3C=CC[C@H]32)cc1 | x | x | 0.5% | 14.1µM* | x | x
CC1CCN(C2=C(NS(=O)(=O)c3ccc(Br)cc3)C(=O)c3ccccc3C2=O)CC1 | x | x | -24.5% | 8.91µM* | x | 0.0%
C=CCN1C(=O)/C(=C\c2ccc(Oc3nc(N4CCOCC4)nc(N4CCOCC4)n3)c(OC)c2)SC1=S | x | u | -1.5% | u | -2.4% | 14.3%
O=C(NCC(c1cccnc1)N1CCOCC1)c1cccs1 (stereo not drawn) | -7.8% | -9.9% | 5.3% | 44.7µM* | -1.6% | 3.4%
CCOC(=O)c1cc(S(=O)(=O)Nc2ccc(OC(F)(F)F)cc2)[nH]n1 | 8.0%[46 µM] | x | -10.0% | 3.16µM* | x | x
O=C(O)c1ccccc1-c1ccccc1C(=O)Nc1ccccc1 | 0.3% | 14.2% | -3.5% | -3.5%[12.7 µM] | 10.3% | 26.6%
O=C(NN1C(=O)C2C3c4ccccc4C(c4ccccc43)C2C1=O)C1CC1 (stereo not drawn) | 4.4%[46 µM] | 7.7% | -1.0% | 26.1% | -0.4% | 22.1%
CCOc1ccc(OCC)c(S(=O)(=O)N2CCOCC2)c1 | 8.8%[46 µM] | -3.3% | 4.8% | x | 3.2% | 9.3%
CCc1ccccc1NC(=O)Cn1nnc(-c2nc(-c3ccncc3)no2)c1N | x | x | -0.7% | 7.08µM* | x | x
CC(Oc1ccccc1)C(=O)Nc1nnc2n1CCS2 (stereo not drawn) | 4.0%[46 µM] | x | 1.1% | 1.58µM* | x | x
CCCCn1c(N)c(N(CC(C)C)C(=O)c2ccc(-c3ccc([N+](=O)[O-])cc3)o2)c(=O)[nH]c1=O | x | x | x | 39.8µM* | x | x
Cc1ccc(-n2ncc3c2CC(C)(C)CC3NC(=O)CCc2cccnc2)cc1 (stereo not drawn) | x | x | -1.3% | x | x | 14.3%
Cc1cc(C)nc(SCC(=O)Oc2ccc3oc(=O)cc(C)c3c2)n1 | 9.2% | -2.1% | -15.6% | 50.1µM* | 6.6% | 5.5%

Bioassay records deposited in PubChem by National Center for Advancing Translational Sciences (NCATS).
